# Most compounds without a hit are left out; they make up all but 2.5% or so of the library.
# GALK inhibitor = inhibitors of human galactokinase (GALK). P51570. recombinant GALK, Kinase-Glo ATP luminescence, 1 h. Potency, µM (titrated, usually from 57.5 µM), without a hit: at the top dose activity, negative = inhibition, most hits filed as inhibitors. 44,000 tested, under 10 active. AID 1347072;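 further: plate controls were full GALK reaction for no effect and reaction lacking GALK for full effect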
#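 Reactions with and without enzyme served as controls. GALK at 5 nM phosphorylates 100 uM galactose using 35 uM ATP (HEPES pH 8.0, Mg2+) for 1 h at RT, with luminescence read 10 min after adding Kinase-Glo Plus.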
# DRV1 agonist = agonists of human resolvin D1 receptor DRV1 (GPR32). O75388. CHO-K1 GPR32 beta-arrestin PathHunter luminescence, 90 min; zero percent set by DMSO-only wells. activation, % at 76.9 µM. 2.5% of 48,000 active;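 active means activation of at least 60% and not above a set upper limit, about 1 call in 100 departs from these limits; inconclusive means activation of 40% to 60%, or above that upper limit; inactive means activation under 40%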; further: 0% is about no effect
# Target sequence (O75388 whole entry, looked up): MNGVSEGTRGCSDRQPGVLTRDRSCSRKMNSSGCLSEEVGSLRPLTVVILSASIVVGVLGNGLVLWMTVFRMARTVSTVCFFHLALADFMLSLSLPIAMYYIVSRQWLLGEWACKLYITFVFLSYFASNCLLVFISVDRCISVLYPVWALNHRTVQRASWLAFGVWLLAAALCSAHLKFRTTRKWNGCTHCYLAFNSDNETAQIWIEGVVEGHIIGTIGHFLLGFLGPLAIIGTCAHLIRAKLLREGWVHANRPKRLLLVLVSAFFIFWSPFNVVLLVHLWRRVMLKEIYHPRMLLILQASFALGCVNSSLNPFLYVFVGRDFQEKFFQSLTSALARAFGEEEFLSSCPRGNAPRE
#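 CHO-K1 cells stably expressing ProLink-tagged GPR32 and Enzyme Activator-tagged beta-arrestin were seeded at 2,500 cells/well overnight, exposed to compounds for 90 min at 37 °C, then read by beta-Gal complementation chemiluminescence after 1 h detection reagent.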
# B2AR arrestin ag = agonists recruiting beta-arrestin to human beta2-adrenergic receptor | P07550 | HTLA Tango cells, beta-arrestin recruitment, luciferase luminescence, 18 h | Potency, µM (series often up to 46.1 µM), hits mostly activators | 44,000 tested, under 10 active | AID 1347077;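 further: potency means the concentration at half of the fitted maximal effect; 0% = DMSO and full agonism = EC100 isoproterenol or metaproterenol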
#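 Ligand-induced beta-arrestin recruitment to recombinant beta2-AR is measured via a tTA-driven luciferase reporter in Tango cells after 18 hr compound exposure at 37 degrees C. Concentrations span up to 46 microM.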
# TSG101-PTAP inh = TSG101-PTAP interaction inhibition, HIV-1 budding; 44,000 tested, under 10 active; Fluorescence polarization, FITC-PTAP peptide/Tsg101, 20 min; Potency, µM (series often up to 115 µM), most hits filed as inhibitors; Q99816; further: potency means the concentration at half of the fitted maximal effect; 0% is about no effect
#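 The Tsg101 binding domain, at 10 uM final, is mixed with compound and a FITC peptide bearing the PTAP motif (50 nM final). After 20 min at r.t., polarization is measured; actives defined by CRC class, efficacy cut-off 60% inhibition.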
# An asterisk follows results filed as active; i = inactive; ? = inconclusive; · = no result given. Unless noted, the call rests on the fitted dose curve; in most records, active means well fitted curve in the direction sought with a large enough effect; inconclusive means small, poorly fitted or top-dose-only effect, or another doubt; inactive means no such curve, though single readings can be large; an effect the other way counts as inactive or inconclusive.
SMILES,GALK inhibitor,DRV1 agonist,B2AR arrestin ag,TSG101-PTAP inh
COc1ccc(S(=O)(=O)c2c(SC)nn(CC(=O)Nc3ccc(C)c(Cl)c3)c2N)cc1,1%,86*,i,i
CCOC(=O)c1c(C)[nH]c(C)c1S(=O)(=O)N(C)CC(=O)NCc1cccc(Br)c1,-3%,101*,i,i
CCOC(=O)CSc1nc2ccc(NC(=O)c3ccccc3F)cc2s1,4%,107*,i,i
CSc1cccc(N2C(=O)N(CC(=O)NCc3ccccc3Cl)c3ccccc3S2(=O)=O)c1,0%,67*,i,i
COc1cccc(NC(=O)CSc2nccn2Cc2ccc3c(c2)OCO3)c1,-1%,75*,i,i
CO/N=C(\C(=O)N[C@@H]1C(=O)N2C(C(=O)O)=C(CSc3nc(=O)c(O)nn3C)CS[C@H]12)c1csc(N)n1,·,44,·,·
COCCCNC(=O)c1sc2nc(C)c(C(=O)Nc3ccc(Cl)cc3)c(-c3ccc(Br)cc3)c2c1N,1%,64*,i,i
Cc1ccc(NC(=O)c2nnn(Cc3cccc(C(F)(F)F)c3)c2N)c(C)c1,-3%,93*,i,i
CCOC(=O)c1ccc(O)c(O)c1,·,41,·,·
O=C(O)c1ccc(OCCN2CCCCC2)cc1,·,4,·,·
COCCn1ccc2c(OCC(=O)Nc3cccc(OC)c3)cccc2c1=O,-2%,73*,i,i
CC(=O)O[C@H]1CC[C@@]2(C)C(=CC[C@@H]3[C@@H]2CC[C@]2(C)C(C(C)=O)=CC[C@@H]32)C1,·,2,·,·
Oc1cccc2[nH]ccc12,·,-20,·,·
CC1c2ccccc2CN1NC(=O)c1ccc(Cl)c(S(N)(=O)=O)c1 (stereo not given),·,-22,·,·
Cc1cccc(CN2CCN(CC(=O)NCCc3ccc(Cl)cc3)C2=O)c1,-5%,75*,i,i
CC(C)(C)OC(=O)N1CCc2nc(N3CCN(c4ncccn4)CC3)ncc2C1,0%,62*,i,i
CCCNC(=O)C1CCN(Cc2cc3ccccc3n2Cc2ccccc2)CC1,3%,-13,i,i
COc1ccc(CC2C(=O)Nc3ccc(Br)cc32)cc1OC (stereo not given),5%,-18,i,i
CCOC(=O)CSc1nc2ccc(NC(=O)c3ccccc3)cc2s1,-6%,82*,i,i
Cc1ccc(C)c(CN2CCCN(CC(=O)Nc3ccc(C)c(C)c3)S2(=O)=O)c1,0%,-2,i,i
COc1cc(C=C2CCC/C(=C\c3ccc(O)c(OC)c3)C2=O)ccc1O,·,-44,·,·
COc1ccc(/C(C)=C/C(=O)O)c(OC)c1,·,-6,·,·
O=C(Nc1ccc(OCc2cc(=O)n3ccsc3n2)cc1)c1ccc(F)cc1,-1%,10,i,i
CCc1ccc(NC(=O)C2CCCN(S(=O)(=O)c3cccc4nonc34)C2)cc1 (stereo not given),1%,89*,i,i
CCC(C)Cn1c(/C=C/c2ccccc2)nc2ccccc21 (stereo not given),1%,?,i,i
SMILES,GALK inhibitor,DRV1 agonist,B2AR arrestin ag,TSG101-PTAP inh
COc1cccc(CC(=O)Nc2ccc(-c3nc4ccccc4s3)cc2)c1,0%,?,i,i
Cc1ccc(C(=O)Nc2ccc3oc(-c4ccccc4C)nc3c2)cc1,0%,76*,i,i
CCCC(CCC)(C(=O)OCC)C(=O)OCC,·,-2,·,·
CCOC(=O)N1CCc2c(sc(NCc3sccc3C)c2C(=O)Nc2ccccc2OCC)C1,1%,63*,i,i
CC(=O)Nc1ccc(NC(=O)CN(C)S(=O)(=O)c2ccc3c(c2)CCCC(=O)N3)cc1,0%,19,i,i
Cc1ccccc1OCC(O)Cn1c(=N)n(CCN2CCCCC2)c2ccccc21 (stereo not given),0%,20,i,i
COc1cccc(CNC(=O)CN(c2ccc(C(C)C)cc2)S(=O)(=O)c2c(C)n[nH]c2C)c1,6%,71*,i,i
COc1cccc(CNC(=O)C2CCN(c3nc4ccc(Cl)cc4[nH]3)CC2)c1,-1%,4,i,i
CCCn1cc(S(=O)(=O)c2cc(C)ccc2C)c(=O)c2cc(F)c(N3CCOCC3)cc21,1%,-26,i,i
Cc1ccc(NC(=O)Cn2cc(S(=O)(=O)NC(C)C)c(S(=O)(=O)NC(C)C)c2)cc1Cl,-2%,69*,i,i
CC(Cc1cccc(C(F)(F)F)c1)NCCOC(=O)c1ccccc1 (stereo not given),·,63*,·,·
COc1cc(OC)c(NC(=O)NCCn2nnc3cc(S(=O)(=O)N(C)C)ccc32)cc1Cl,0%,-7,i,i
Clc1cccc(-c2noc3ncnc(NC4CCCCC4)c23)c1,-2%,91*,i,i
CCN(CC)S(=O)(=O)c1nnc(NC(=O)c2ccc(C)cc2)s1,2%,32,i,i
COc1cccc(NS(=O)(=O)c2ccc3c(c2)n(C)c(=O)n3C)c1,8%,86*,i,i
Cc1ccc(NS(=O)(=O)c2cn(C)c(C)n2)c(Br)c1,3%,35,i,i
O=C(NC1CC1)c1ccc(Cn2c(SCc3ccc(F)cc3)nc3cccnc32)cc1,-6%,63*,i,i
CCOC(=O)CSc1nc2ccc(NC(=O)c3ccc(F)cc3)cc2s1,1%,40,i,i
COCCNC(=O)Cn1c(=O)c2cccn2c2ccc(F)cc21,5%,-15,i,i
Cc1oc(-c2ccc(C(=O)NCCC(C)C)cc2)nc1CN1CCc2ccccc21,1%,-1,i,i
N#Cc1ccc(-c2cccs2)nc1SCC(=O)Nc1cccc(C(F)(F)F)c1,-4%,82*,i,i
COc1ccc(-c2cn3nc(N4CCC(C(=O)Nc5cccc(Cl)c5)CC4)sc3n2)cc1,5%,78*,i,i
CC(C)(C)c1ccc(C(=O)Nc2ccc(OCc3cc(=O)n4ccsc4n3)cc2)cc1,7%,87*,i,i

# Screens from PubChem BioAssay.
